Bioassay records deposited in PubChem BioAssay by several laboratories.
An excerpt weighted towards active compounds, which were near 3.8% of everything screened.
PfHsp90 set2: growth inhibition of PfHsp90-expressing yeast, primary screen, antimalarial PfHsp90 inhibitor project, S. cerevisiae, BacTiter-Glo luminescence, single point, set 2; BacTiter-Glo ATP, 48 h; yeast lacking PDR1 and PDR3 efflux regulators; inhibition, % at 9.4 µM; 0.32% of 310,000 active; AID 504621, 2011;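 active = every replicate shows inhibition above about 80%, whatever the replicate mean, limit read from the data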;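 also: 0% = DMSO neutral controls and 100% = 20 µM radicicol positive controls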
TIM10 inh: growth inhibitors of isogenic TIM10 control yeast, primary screen, counter-screen for tim10-1 yeast inhibitor project, luminescence, uHTS. S. cerevisiae TIM10 strain growth, BacTiter-Glo luminescence, 24 h. inhibition, % at 10 µM. 1.4% of 330,000 active. AID 463195, 2010;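 active = inhibition of 40% or more at the single tested concentration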;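 also: wild-type TIM10 isogenic control strain grown at permissive 25 °C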
tim10-1 inh: growth inhibitors of tim10-1 mutant yeast, primary screen, luminescence, uHTS. S. cerevisiae tim10-1 ts strain growth, BacTiter-Glo, 24 h. inhibition, % at 20 µM. 2.2% of 330,000 active. AID 463190, 2010;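 active = inhibition of at least 40%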;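 also: mutant grown at 25 °C; 0% = DMSO wells with yeast and 100% = wells holding no yeast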
tim23-1 inh: growth inhibitors of tim23-1 mutant yeast, primary screen, luminescence, uHTS; 1.3% of 330,000 active; inhibition, % at 20 µM; AID 463212, 2010; S. cerevisiae tim23-1 growth, BacTiter-Glo luminescence, 24 h;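 active = growth inhibition of the mutant yeast at or above 50%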;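 also: temperature-sensitive mutant grown at 25 °C; plate controls were DMSO-treated mutant yeast for no effect and medium wells lacking yeast for full effect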
Beta2AR agonist: beta2AR agonists driving receptor internalization, primary screen, cell-based, FAP fluorogen, flow cytometry | Beta-2 adrenergic receptor (Homo sapiens), P07550 | Am2.2-beta2AR cells | response, % (concentration not given with the values) | 0.43% of 340,000 active;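 active = response above a set limit, near 3 SD of response in nonfluorescent compounds, cut at about 42% in these data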
Target sequence (P07550 whole entry, looked up): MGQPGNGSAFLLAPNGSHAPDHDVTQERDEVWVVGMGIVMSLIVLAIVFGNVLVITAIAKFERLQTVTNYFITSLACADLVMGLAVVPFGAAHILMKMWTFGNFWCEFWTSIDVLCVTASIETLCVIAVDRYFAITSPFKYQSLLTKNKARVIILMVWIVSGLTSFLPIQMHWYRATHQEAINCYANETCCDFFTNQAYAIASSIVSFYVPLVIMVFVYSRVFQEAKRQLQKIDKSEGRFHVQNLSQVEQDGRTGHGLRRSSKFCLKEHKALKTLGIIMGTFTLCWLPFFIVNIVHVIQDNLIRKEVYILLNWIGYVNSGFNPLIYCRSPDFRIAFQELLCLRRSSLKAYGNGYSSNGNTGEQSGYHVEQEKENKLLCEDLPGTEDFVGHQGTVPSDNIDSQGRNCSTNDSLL
tim10-1 conf: growth inhibitors of tim10-1 mutant yeast, confirmation, single concentration, luminescence, S. cerevisiae | shares compounds with tim10-1 inh | S. cerevisiae tim10-1 ts strain growth, BacTiter-Glo, 24 h | inhibition, % at 20 µM | 56% of 7,400 active | AID 463213, 2010;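 active = inhibition of yeast growth at or above a set limit in either of two repeat tests at 20 µM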;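 also: tim10-1 mutant grown at permissive 25 °C to find synthetic lethal compounds; 0% = DMSO yeast wells and 100% = medium wells without yeast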
* marks the source's active call; other numbers are inactive results; / = no result given.

SMILES	PfHsp90 set2	TIM10 inh	tim10-1 inh	tim23-1 inh	Beta2AR agonist	tim10-1 conf
O=S1(=O)C=C(Oc2ccc(F)cc2)c2ccccc21	-29	-3	3	20	8	/
CCCCC(=O)Nc1nc2ccc(C(=O)OC)cc2s1	-25	35	46*	29	5	20
Cc1cccc(OCCN2C(=O)C(=O)c3cccc(C)c32)c1	6	10	13	31	-6	/
CCOC(=O)C1CCCN(C(=O)CNC(=O)c2ccc(Br)o2)C1 (stereo not given)	3	4	3	5	4	/
CN1c2ccccc2Sc2cc(N)ccc21	-2	-5	8	34	15	/
O=C(COC(=O)c1ccc(O)cc1O)NC1CC1	-5	6	9	0	-2	/
CC1C(=O)Nc2ccc(S(=O)(=O)N3CCN(c4cccc(C(F)(F)F)c4)CC3)cc2NC1=O (stereo not given)	-12	19	3	5	12	/
CCOC(=O)c1c(-c2ccc(-c3ccccc3)cc2)csc1NC(=O)CNCCN(C)C	5	-15	43*	48	20	25
COC(=O)c1cc(C(=O)NCC2CCCCC2)cc([N+](=O)[O-])c1	-27	8	-11	26	-17	/
CCCCc1cc(=O)oc2cc(OCC(=O)NCc3ccccn3)ccc12	-19	2	48*	23	-4	-2
O=[N+]([O-])c1cc(/C=N/O)ccc1Oc1ccccc1Cl	106*	27	55*	33	3	42*
O=S(=O)(c1ccccc1Br)N(CC(O)COCc1ccccc1)C1CC1 (stereo not given)	-9	-23	11	45	-6	/
COc1ccc(-n2c(SCC(=O)Nc3ccccc3)nnc2-c2ccc(NS(=O)(=O)c3ccc(C)cc3)cc2)cc1	-2	-25	9	-38	10	/
Cc1ccc(C2CC(=O)C=C(Nc3ccc(Cl)cc3)C2)cc1 (stereo not given)	9	25	20	21	-6	/
Fc1cccc(Cl)c1CSc1ccc2nnc(-c3ccccn3)n2n1	-18	36	40*	-4	-10	31*
Cc1cc(C)c(CSc2ncc(-c3ccc([N+](=O)[O-])cc3)[nH]2)c(C)c1	-21	39	45*	43	16	34*
c1ccc(C(NCCNC(c2ccccc2)c2ccccc2)c2ccccc2)cc1	-16	19	43*	21	14	19
Cc1ccc2c(c1)N(CC(=O)N1CCCC1)C(=O)c1cccnc1O2	-2	7	0	3	-5	/
Cc1ccc(NC(=O)C2C3CCC(O3)C2C(=O)O)cc1Cl (stereo not given)	6	-5	-19	-5	2	/
COc1cccc(N=C2CC(C)(C)CC(=O)/C2=C(/O)c2ccccc2)c1	-23	13	43*	38	2	23
CCCN1C(=O)C(=O)c2cc(C)ccc21	18	-2	-11	18	13	/
CCCCc1ccc(NC(=S)NCc2ccc(OC)cc2)cc1	-6	34	46*	25	-17	-16
O=C(OC1CCCCC1=O)c1cc(Cl)ccc1[N+](=O)[O-] (stereo not given)	2	19	45*	44	-14	39*
Cc1ccc(NC(=O)C2CCCN2C(=O)OCc2ccccc2)cc1F (stereo not given)	-19	-6	9	18	4	/
O=C1S/C(=C/c2ccc(N3CCOCC3)o2)C(=O)N1Cc1ccc(F)cc1	26	24	42*	25	-67	50*
SMILES	PfHsp90 set2	TIM10 inh	tim10-1 inh	tim23-1 inh	Beta2AR agonist	tim10-1 conf
CC(C)(C)C(=O)Nc1ccc(C(=O)COC(=O)C2=COCCO2)cc1	/	4	-6	14	-1	/
NC(=S)N/N=C/c1coc2ccc(O)cc2c1=O	17	4	2	-14	8	/
O=S(=O)(c1ccc2c(c1)OCCO2)N1CCC(n2nnc3cc(F)ccc32)CC1	/	35	42*	34	5	30
Cc1ccc(C(=O)Nc2nc3ccc(S(C)(=O)=O)cc3s2)o1	/	26	44*	44	1	38*
Cc1ccc(NC(=O)COc2ccc(Cl)cc2Cl)cc1S(=O)(=O)N1CCOCC1	-1	33	49*	36	-3	20
CCc1ccc(NC(=O)CC2C(=O)N(c3cccc(C)c3)C(=O)N2C2CC2)cc1 (stereo not given)	-20	12	20	19	7	/
O=C(Nc1ccnn1C1CCN(C2CCOCC2)CC1)c1cccc(F)c1	-1	-5	-6	-1	3	/
COc1ccc(CCNC(=S)NC(=O)c2cccc([N+](=O)[O-])c2)cc1OC	0	24	41*	37	0	27
CN(C)S(=O)(=O)c1ccc(C(=O)OCC2CCCO2)cc1 (stereo not given)	-16	/	/	/	9	/
NCCNC[C@@H]1COC2(CCCCCCCCCCC2)O1	13	4	-11	-17	34	/
Oc1ccc2ccccc2c1/C=N/n1cnnc1	/	5	5	11	2	/
O=C(C1CCC1)N1CCCc2cc(S(=O)(=O)N3CCN(c4ccccc4)CC3)ccc21	-3	13	46*	44	-16	35*
Cc1ccc(C)n1-n1c(C)nc2sc(-c3ccccc3)cc2c1=O	-4	-7	-1	13	0	/
C#CCN(C)CC/C=C1\c2ccccc2CSc2ccccc21	5	17	44*	20	6	17
CCCCN(C)S(=O)(=O)c1cc(Br)cc2c1N(C(=O)C1CC1)CC2	-19	32	42*	41	-14	32*
Cc1nc2c(Cl)c(C)nn2c2c1CCC2	/	-3	41*	19	-3	21
COC(=O)c1cc(NC(=O)c2cccnc2)cc(C(=O)OC)c1	-6	7	13	16	14	/
CC1CCC(NC(=O)c2cc3c(=O)n(C)c4ccccc4c3n2C)CC1 (stereo not given)	/	21	40*	27	5	29
O=C(Nc1cccc(S(=O)(=O)N2CCCC2)c1)c1ccc(Cl)nc1	-33	-3	8	19	-8	/
O=C(CNC(=O)C1COc2ccccc2O1)N/N=C\c1ccc(Br)cc1 (stereo not given)	5	33	60*	46	3	24
O=C(Cn1c(=O)c2cccn2c2cccnc21)N1CCN(c2ccc(Cl)cc2)CC1	-9	12	43*	38	-7	-14
Cc1ccccc1CSCCNC(=S)Nc1ccccc1	-15	26	45*	12	15	24
